± gives the standard deviation of the averaged measurements. About 5,400 targets were measured; listed, in parts, are those with the largest changes and a random draw of the rest.
Compound: Nc1nc2c(ncn2[C@@H]2O[C@H](COP(=O)(O)OP(=O)(O)OP(=O)(O)O)[C@@H](O)[C@H]2O)c(=O)[nH]1 [guanosine triphosphate]
Assay: NP40-soluble protein abundance relative to vehicle (solubility fold change) (ratio); higher = more soluble protein in presence of GTP
Summary of the method: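 Data come from three independent experiments in which Dounce-homogenised Jurkat crude lysate was treated at eight concentrations from 0.1 to 10 mM. Treatment ran 10 min at room temperature and then 3 min at 37 °C, after which 0.8% NP40 and benzonase were added for 60 min at 4 °C before ultracentrifugation. The supernatant underwent TMT labelling and LC-MS/MS, and vsn-normalised intensities were expressed as fold change against the detergent-processed vehicle in each replicate.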

Chain of UniProt P13051 (P13051 whole entry): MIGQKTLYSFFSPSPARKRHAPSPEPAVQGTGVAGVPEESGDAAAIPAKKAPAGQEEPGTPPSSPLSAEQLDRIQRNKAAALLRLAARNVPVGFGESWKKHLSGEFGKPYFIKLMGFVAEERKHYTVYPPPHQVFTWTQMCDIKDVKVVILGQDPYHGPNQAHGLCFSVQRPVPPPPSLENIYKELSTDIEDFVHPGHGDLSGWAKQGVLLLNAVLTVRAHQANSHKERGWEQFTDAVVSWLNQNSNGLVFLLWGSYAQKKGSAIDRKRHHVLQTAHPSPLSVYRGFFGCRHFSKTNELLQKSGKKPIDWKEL
Chain of UniProt O43181 (O43181 whole entry): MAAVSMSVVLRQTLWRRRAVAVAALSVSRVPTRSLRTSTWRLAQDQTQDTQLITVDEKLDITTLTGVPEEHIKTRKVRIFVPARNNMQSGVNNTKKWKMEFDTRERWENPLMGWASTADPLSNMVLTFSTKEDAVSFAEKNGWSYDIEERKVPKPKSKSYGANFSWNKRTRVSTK
Chain of UniProt O43324 (O43324 whole entry): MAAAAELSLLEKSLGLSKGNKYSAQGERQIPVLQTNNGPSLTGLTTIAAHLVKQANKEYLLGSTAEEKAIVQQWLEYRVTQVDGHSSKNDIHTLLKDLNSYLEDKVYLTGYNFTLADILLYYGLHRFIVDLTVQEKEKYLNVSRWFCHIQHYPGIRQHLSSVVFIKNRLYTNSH
Chain of UniProt P41091 (P41091 whole entry): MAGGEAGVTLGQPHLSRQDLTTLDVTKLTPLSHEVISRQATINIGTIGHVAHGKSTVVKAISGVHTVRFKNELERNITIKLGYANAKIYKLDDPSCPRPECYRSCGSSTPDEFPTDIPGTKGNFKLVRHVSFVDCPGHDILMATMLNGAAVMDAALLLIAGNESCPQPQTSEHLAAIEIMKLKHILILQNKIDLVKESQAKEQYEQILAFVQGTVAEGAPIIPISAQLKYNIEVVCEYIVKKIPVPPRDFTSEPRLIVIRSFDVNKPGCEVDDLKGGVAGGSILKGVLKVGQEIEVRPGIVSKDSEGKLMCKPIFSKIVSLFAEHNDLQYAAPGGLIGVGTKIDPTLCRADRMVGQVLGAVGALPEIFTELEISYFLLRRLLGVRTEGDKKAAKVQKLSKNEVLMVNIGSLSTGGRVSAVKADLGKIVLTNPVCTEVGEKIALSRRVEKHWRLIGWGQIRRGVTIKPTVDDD
Chain of UniProt O60287 (O60287 whole entry): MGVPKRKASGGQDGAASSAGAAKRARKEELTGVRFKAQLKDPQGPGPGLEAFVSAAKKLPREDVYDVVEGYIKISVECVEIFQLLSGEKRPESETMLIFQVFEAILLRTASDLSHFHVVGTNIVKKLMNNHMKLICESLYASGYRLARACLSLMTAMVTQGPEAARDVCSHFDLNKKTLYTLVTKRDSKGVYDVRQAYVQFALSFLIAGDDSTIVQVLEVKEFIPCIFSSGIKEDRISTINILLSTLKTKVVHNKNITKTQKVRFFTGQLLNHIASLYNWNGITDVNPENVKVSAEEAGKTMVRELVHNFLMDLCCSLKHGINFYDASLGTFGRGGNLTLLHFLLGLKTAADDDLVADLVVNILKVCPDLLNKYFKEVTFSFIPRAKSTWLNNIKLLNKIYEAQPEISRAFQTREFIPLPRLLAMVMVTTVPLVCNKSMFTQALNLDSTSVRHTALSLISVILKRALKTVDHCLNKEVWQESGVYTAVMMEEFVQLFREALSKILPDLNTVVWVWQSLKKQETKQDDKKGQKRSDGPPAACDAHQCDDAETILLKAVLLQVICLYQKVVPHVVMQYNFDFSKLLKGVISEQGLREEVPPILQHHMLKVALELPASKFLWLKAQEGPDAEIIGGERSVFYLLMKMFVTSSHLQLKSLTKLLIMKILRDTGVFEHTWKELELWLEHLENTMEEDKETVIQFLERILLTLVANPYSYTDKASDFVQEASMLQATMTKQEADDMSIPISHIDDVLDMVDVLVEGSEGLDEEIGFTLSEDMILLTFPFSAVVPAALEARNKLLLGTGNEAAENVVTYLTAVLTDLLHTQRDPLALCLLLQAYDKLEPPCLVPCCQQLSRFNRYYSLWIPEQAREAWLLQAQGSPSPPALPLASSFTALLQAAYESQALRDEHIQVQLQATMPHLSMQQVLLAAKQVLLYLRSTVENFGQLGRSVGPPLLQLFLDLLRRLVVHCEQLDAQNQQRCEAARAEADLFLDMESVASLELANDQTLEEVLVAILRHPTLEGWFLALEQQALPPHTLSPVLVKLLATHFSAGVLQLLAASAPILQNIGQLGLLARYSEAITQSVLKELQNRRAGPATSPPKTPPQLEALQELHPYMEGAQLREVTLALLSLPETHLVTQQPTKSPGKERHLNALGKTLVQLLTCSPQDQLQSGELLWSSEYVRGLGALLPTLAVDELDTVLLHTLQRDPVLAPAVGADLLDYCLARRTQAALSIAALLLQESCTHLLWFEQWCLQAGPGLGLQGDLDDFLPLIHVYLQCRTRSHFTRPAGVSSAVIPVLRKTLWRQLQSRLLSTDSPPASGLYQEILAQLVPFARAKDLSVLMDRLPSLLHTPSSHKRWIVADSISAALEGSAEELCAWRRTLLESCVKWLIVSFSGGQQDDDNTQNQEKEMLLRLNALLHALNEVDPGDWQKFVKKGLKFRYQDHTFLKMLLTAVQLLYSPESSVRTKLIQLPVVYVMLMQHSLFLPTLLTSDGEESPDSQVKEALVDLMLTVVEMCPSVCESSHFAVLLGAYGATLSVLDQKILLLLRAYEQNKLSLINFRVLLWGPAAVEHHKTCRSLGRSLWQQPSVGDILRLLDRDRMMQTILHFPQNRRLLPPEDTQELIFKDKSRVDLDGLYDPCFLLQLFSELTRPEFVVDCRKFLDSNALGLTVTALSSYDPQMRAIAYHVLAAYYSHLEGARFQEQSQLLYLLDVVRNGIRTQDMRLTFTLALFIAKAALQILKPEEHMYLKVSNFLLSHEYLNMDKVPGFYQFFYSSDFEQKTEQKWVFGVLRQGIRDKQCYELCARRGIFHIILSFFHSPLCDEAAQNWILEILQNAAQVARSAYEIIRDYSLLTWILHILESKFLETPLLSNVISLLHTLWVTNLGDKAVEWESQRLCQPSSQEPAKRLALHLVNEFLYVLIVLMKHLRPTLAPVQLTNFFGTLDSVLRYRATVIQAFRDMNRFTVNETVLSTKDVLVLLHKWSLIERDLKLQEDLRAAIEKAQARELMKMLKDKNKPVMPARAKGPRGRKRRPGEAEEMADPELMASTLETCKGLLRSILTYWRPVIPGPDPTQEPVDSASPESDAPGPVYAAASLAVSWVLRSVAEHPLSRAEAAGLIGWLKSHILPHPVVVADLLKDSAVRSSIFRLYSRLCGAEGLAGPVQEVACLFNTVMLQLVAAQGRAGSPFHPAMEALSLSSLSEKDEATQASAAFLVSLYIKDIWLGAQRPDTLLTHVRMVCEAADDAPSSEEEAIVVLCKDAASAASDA
Chain of UniProt O75822 (O75822 whole entry): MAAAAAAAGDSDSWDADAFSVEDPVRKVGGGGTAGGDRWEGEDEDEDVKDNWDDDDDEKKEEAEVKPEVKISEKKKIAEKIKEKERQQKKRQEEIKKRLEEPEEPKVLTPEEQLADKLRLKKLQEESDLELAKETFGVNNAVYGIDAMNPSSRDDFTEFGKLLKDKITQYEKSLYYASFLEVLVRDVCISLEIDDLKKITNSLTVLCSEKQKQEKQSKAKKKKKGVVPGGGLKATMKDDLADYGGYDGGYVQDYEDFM
Chain of UniProt P16401 (P16401 whole entry): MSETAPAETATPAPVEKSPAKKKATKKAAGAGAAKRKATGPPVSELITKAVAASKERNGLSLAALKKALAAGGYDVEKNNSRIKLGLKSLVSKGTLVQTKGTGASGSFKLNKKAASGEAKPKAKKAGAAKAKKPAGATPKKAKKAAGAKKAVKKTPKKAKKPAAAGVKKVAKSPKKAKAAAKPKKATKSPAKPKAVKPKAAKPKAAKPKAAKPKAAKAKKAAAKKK
Chain of UniProt P49736 (P49736 whole entry): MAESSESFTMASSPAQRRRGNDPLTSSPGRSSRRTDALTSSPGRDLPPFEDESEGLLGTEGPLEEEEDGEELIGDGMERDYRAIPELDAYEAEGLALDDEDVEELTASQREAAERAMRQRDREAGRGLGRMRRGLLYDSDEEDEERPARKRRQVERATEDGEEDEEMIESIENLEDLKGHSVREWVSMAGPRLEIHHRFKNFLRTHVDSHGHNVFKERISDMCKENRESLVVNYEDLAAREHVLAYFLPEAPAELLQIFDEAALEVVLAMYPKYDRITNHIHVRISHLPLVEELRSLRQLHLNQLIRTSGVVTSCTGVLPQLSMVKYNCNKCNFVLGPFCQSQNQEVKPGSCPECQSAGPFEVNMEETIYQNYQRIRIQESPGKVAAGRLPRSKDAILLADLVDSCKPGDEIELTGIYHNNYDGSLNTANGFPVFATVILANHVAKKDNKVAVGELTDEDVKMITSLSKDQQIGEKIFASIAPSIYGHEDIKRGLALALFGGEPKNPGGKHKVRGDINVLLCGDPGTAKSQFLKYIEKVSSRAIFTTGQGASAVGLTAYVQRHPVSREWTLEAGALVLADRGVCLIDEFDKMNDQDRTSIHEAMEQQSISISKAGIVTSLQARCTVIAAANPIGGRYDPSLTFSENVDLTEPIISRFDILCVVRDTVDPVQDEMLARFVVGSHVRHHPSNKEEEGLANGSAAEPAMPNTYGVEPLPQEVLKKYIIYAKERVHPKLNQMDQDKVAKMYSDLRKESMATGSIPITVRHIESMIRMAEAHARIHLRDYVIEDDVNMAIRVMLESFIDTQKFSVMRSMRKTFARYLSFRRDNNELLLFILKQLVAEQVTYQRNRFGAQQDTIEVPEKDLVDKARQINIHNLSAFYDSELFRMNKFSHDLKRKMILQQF
Chain of UniProt P09382 (P09382 whole entry): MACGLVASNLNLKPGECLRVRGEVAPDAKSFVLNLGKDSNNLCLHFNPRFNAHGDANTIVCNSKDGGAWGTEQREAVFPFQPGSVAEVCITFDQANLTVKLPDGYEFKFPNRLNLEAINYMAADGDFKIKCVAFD

Target	NP40-soluble protein abundance (concentration: 0.1mM)	NP40-soluble protein abundance (concentration: 0.5mM)	NP40-soluble protein abundance (concentration: 1mM)	NP40-soluble protein abundance (concentration: 2mM)	NP40-soluble protein abundance (concentration: 4mM)	NP40-soluble protein abundance (concentration: 6mM)	NP40-soluble protein abundance (concentration: 8mM)	NP40-soluble protein abundance (concentration: 10mM)
UniProt O60861|O60861-1|O60861-4	1 ± 0.02	1.01 ± 0.071	1.01 ± 0.047	0.94 ± 0.063	0.935 ± 0.035	0.929 ± 0.04	0.978 ± 0.046	0.888 ± 0.06
NDUFS4 (UniProt O43181)	1 ± 0.029	1.047 ± 0.0028	1.08 ± 0.053	1.12 ± 0.1	1.09 ± 0.12	1.1 ± 0.12	1.14 ± 0.18	1.1 ± 0.15
MCM2 (UniProt P49736)	1.01 ± 0.052	1.07 ± 0.071	0.975 ± 0.074	0.985 ± 0.099	0.974 ± 0.1	0.983 ± 0.1	0.944 ± 0.083	0.929 ± 0.074
URB1 (UniProt O60287)	1.07 ± 0.019	1.16 ± 0.061	1.21 ± 0.076	1.41 ± 0.097	1.79 ± 0.072	1.95 ± 0.13	2.18 ± 0.082	2.34 ± 0.033
LGALS1 (UniProt P09382)	0.889 ± 0.036	0.886 ± 0.037	0.885 ± 0.042	0.789 ± 0.055	0.813 ± 0.11	0.822 ± 0.067	0.821 ± 0.03	0.809 ± 0.055
IGHMBP2 (UniProt P38935)	1.07 ± 0.072	1.09 ± 0.1	1.14 ± 0.099	1.26 ± 0.17	1.44 ± 0.26	1.6 ± 0.27	1.7 ± 0.43	1.92 ± 0.48
EIF2S3 (UniProt P41091)	1.02 ± 0.024	1.05 ± 0.045	0.967 ± 0.015	0.98 ± 0.071	0.981 ± 0.04	0.995 ± 0.038	0.956 ± 0.025	0.931 ± 0.065
UniProt O96028|O96028-3|O96028-5	1.04 ± 0.032	1.06 ± 0.049	1.19 ± 0.027	1.26 ± 0.027	1.44 ± 0.053	1.49 ± 0.047	1.59 ± 0.067	1.69 ± 0.062
EEF1E1 (UniProt O43324)	1.05 ± 0.28	0.987 ± 0.27	1.24 ± 0.41	1.43 ± 0.46	1.41 ± 0.44	1.39 ± 0.45	1.22 ± 0.39	1.31 ± 0.55
TGFB1 (UniProt P01137)	0.926 ± 0.072	1.02 ± 0.11	0.908 ± 0.091	0.961 ± 0.092	0.987 ± 0.055	0.958 ± 0.088	0.896 ± 0.11	0.968 ± 0.14
UniProt O75822|O75822-2	0.856 ± 0.038	0.825 ± 0.074	0.908 ± 0.09	0.954 ± 0.098	1.07 ± 0.17	1.32 ± 0.22	1.4 ± 0.3	1.77 ± 0.39
CBR3 (UniProt O75828)	1.15 ± 0.032	1.21 ± 0.11	1.11 ± 0.029	1.06 ± 0.082	1.04 ± 0.082	0.936 ± 0.091	1.08 ± 0.22	1.09 ± 0.11
HIST1H1B (UniProt P16401)	0.956 ± 0.023	0.937 ± 0.02	1.09 ± 0.037	1.15 ± 0.014	1.22 ± 0.042	1.272 ± 0.012	1.22 ± 0.039	1.73 ± 0.19
UniProt P13051|P13051-2	0.9724 ± 0.0086	0.946 ± 0.019	0.944 ± 0.073	0.91 ± 0.062	0.886 ± 0.075	0.892 ± 0.07	0.893 ± 0.036	0.863 ± 0.1

Reference: the supplement of paper PMC6411743
